An excerpt weighted towards active compounds, which were near 2.4% of everything screened.
CHO-K1 Ca antag: counter-screen for M1 antagonists: effect in parental CHO-K1 cells | AID 602250 | inhibition, % at 3 µM | 360,000 tested, 0.6% active | ATP-induced calcium, Fluo-8 fluorescence;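 active means inhibition above a per-plate cutoff, the plate's mean sample inhibition plus 3 SD, cut at about 24% in these data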
CHO-K1 Ca ag: counter-screen for M1 agonists: effect in parental CHO-K1 cells; Fluo-8 calcium fluorescence; scaled to maximal ATP response, vehicle zero; activation, % at 3 µM; 360,000 tested, 0.48% active; in the data active means activation above about 15%;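 further: untransfected CHO-K1 host cells lacking M1 receptor as counterscreen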
M1 antag: human M1 muscarinic receptor antagonists, primary screen, CHO-K1 cells, Fluo-8 calcium fluorescence, 1536-well. Muscarinic acetylcholine receptor M1 (Homo sapiens), P11229. CHO-K1 hM1, ACh EC80 antagonist. inhibition, % at 3 µM. 360,000 tested, 1.3% active. AID 588852, 2011;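 active means percent inhibition above its own plate's cutoff, namely the mean of that plate's compound wells plus 3 SD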;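 further: peak over basal fluorescence ratio during 140 s after agonist addition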
Target sequence (P11229 whole entry, looked up): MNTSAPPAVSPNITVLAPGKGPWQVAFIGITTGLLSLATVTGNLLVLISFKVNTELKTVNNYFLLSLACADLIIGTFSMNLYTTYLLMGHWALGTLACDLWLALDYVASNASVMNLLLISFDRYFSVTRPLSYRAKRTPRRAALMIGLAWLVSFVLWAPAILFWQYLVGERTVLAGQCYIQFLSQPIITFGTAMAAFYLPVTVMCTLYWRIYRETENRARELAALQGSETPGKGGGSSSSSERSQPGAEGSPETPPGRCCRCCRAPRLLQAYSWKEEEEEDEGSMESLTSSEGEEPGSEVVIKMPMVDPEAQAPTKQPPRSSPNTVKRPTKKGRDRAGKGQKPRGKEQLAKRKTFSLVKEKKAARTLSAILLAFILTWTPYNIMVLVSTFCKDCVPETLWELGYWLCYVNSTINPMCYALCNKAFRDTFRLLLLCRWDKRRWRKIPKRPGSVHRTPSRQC
CHO-K1 Ca PAM: nonselective calcium activators in parental CHO-K1 cells, primary screen, counter-screen for M1 PAM project, cell-based, Fluo-8 calcium fluorescence, full deck, 1536-well; ATP EC20; 0% at ATP EC20, 100% at ATP max; activation, % at 3 µM; 360,000 tested, 0.02% active;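 active means activation above the run cutoff, the mean activation of all test compounds plus 3 SD, cut at about 40% in these data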;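 further: peak over basal fluorescence ratio in a 140 s read after ATP addition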
M1 PAM: human M1 muscarinic receptor positive allosteric modulators, primary screen, CHO-K1 cells, Fluo-8 calcium fluorescence, 1536-well. CHO-K1 hM1, ACh EC20; 0% = ACh EC20, 100% = maximal ACh. Muscarinic acetylcholine receptor M1 (Homo sapiens), P11229. activation, % at 3 µM. 360,000 tested, 0.088% active; in the data active means activation above about 19%, passing the limit was not always enough
CHRM1 agonist: human M1 muscarinic receptor agonists, primary screen, Fluo-8 calcium fluorescence, CHO-K1 cells, HTS | 360,000 tested, 0.33% active | Muscarinic acetylcholine receptor M1 (Homo sapiens), P11229 | activation, % at 3 µM | CHO-K1 hM1, agonist mode; 0% DMSO, 100% acetylcholine EC100;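 active means activation above the run's mean compound activation plus 3 SD, cut at about 16% in these data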;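 further: peak over basal fluorescence ratio within a 140 s kinetic read after compound addition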
Of the large screens only hits and unclear results are named; the others gave an inactive call.

Cc1ccc(C(=O)CCC(=O)N2CCN(C/C=C/c3ccccc3)CC2)cc1	CHRM1 agonist 24
CCSc1nsc(NC(=O)Nc2cccc(OC)c2)n1	CHO-K1 Ca ag 17, M1 antag 27
CN1CCN(S(=O)(=O)c2ccc3c(c2)NC(=O)C2CCCN32)CC1 (stereo unspecified)	none
NC(=O)c1ccsc1NC(=O)CSc1ccccc1F	none
CCOC(=O)c1sc(NC(=O)C2CCC2)cc1C	CHO-K1 Ca antag 26
COc1ccc(-n2nc(C(=O)NCC(=O)NCCCN3CCC(C)CC3)c3ccccc3c2=O)cc1Cl	none
CN(C(=O)c1ccc(NC(=O)Cc2cccc(NC(=O)C3CCN(C(=O)C4CCCCC4)CC3)c2)cc1)C1CCCC1	none
Cc1cccc(N(CC(=O)NCCSCc2ccccc2)S(C)(=O)=O)c1	none
O=C(Nc1ccc(S(=O)(=O)N2CCCC2)cc1)c1ccc(CN2CCc3ccccc3C2)cc1	M1 antag 39
COc1ccc(-c2cnc3c(NC(C)=O)cc(-c4cc(F)ccc4OC)cn23)cc1OC	CHRM1 agonist 17.1
CCOC(=O)N1CCN(C(=S)Nc2cccc(C)c2C)CC1	CHRM1 agonist 19
CCN(CC)S(=O)(=O)c1cccc(NC(=O)CNc2cccc(S(=O)(=O)N3CCCC3)c2)c1	CHO-K1 Ca antag 32, M1 antag 42
CC(=O)c1cc(-c2ccccc2)n(CCC(=O)NC2CCCC2)c1C	none
O=C(N/N=C\c1ccc([N+](=O)[O-])s1)C1COc2ccccc2O1 (stereo unspecified)	CHO-K1 Ca antag 65
C=CCn1c(SCC(=O)Nc2sc3c(c2C#N)CCC3)nnc1C1COc2ccccc2O1 (stereo unspecified)	none
CCN(CC)S(=O)(=O)c1ccc2oc(C(=O)NCC3COc4ccccc4O3)c(C)c2c1 (stereo unspecified)	none
COC(=O)c1[nH]c2cc(OC)ccc2c1N=CN(C)C	none
COc1ccccc1NC(=O)CSc1nnc(C2CCCCC2)o1	CHO-K1 Ca antag 24
COC(=O)c1ccc(CN2CCN(C3CCCC3)C(CCO)C2)cc1 (stereo unspecified)	M1 antag 92
O=C1Nc2ccccc2Nc2ccccc21	none
Clc1ccc(OCCN2CCCCC2)cc1Cl	M1 antag 29
O=C(Nc1ccc(F)cc1F)N1CCN(CCc2ccccc2)CC1	CHO-K1 Ca ag 30
N#CC1=C(N)Oc2cc(N)ccc2C1c1cccc(F)c1 (stereo unspecified)	none
Cc1ccc(C(=O)NC(=S)N2CCN(c3ccc([N+](=O)[O-])cc3)CC2)cc1	none
CCOC(=O)C1=CCN(S(=O)(=O)c2ccccc2Br)C1c1ccc(Cl)c(Cl)c1 (stereo unspecified)	CHO-K1 Ca antag 29
CCn1c(SCc2ccc(C(=O)Nc3cc(C)cc(C)c3)cc2)nnc1-c1ccncc1	M1 antag 31
CC(=O)NC(CC(=O)NCC(=O)Nc1ccc(F)c(F)c1)c1ccccc1 (stereo unspecified)	none
CCOc1ccc(NC(=S)NC(=O)c2cnn(CC)c2)c([N+](=O)[O-])c1	none
Cc1ccc(O)c(NC(=O)c2ccc3c(c2)C(=O)N(Cc2cccnc2)C3=O)c1	CHO-K1 Ca antag 33.0
CCOC(=O)C1CCCN(Cc2nc(N)nc(Nc3ccccc3)n2)C1 (stereo unspecified)	CHRM1 agonist 31
N#Cc1ccc(NC(=O)Nc2cccc(C#N)c2)cc1	CHO-K1 Ca antag 31, CHO-K1 Ca ag 18
COc1ccc(CNC[C@@H](CCCCN(C)Cc2ccc(OC)cc2)N2C[C@H](c3ccccc3)N(CCc3ccc(Cl)c(Cl)c3)C(=O)C2=O)cc1	CHO-K1 Ca ag 30.0, CHRM1 agonist 21.3
N#Cc1c(NC(=O)CSc2nc(N)cc(=O)[nH]2)sc2c1CCCCCC2	none
Cc1ccn(CCC(=O)N2CCCC(N3CCN(c4ccccc4C)CC3)C2)n1 (stereo unspecified)	CHRM1 agonist 49
CC(C)CCC(CCN1CCOCC1)c1ccc2c(c1)OCO2 (stereo unspecified)	none
O=C(c1ccc(S(=O)(=O)c2cccc(Cl)c2)c([N+](=O)[O-])c1)N1CCN(c2ccccn2)CC1	CHO-K1 Ca antag 26, CHO-K1 Ca ag 16, M1 antag 58
CC(=O)CSc1nc2c(c(=O)[nH]c(=O)n2C)n1CCCc1ccccc1	none
COc1ccc(/C=N/n2c(-c3n[nH]c4c3CCC4)n[nH]c2=S)cc1	none
COC(=O)c1cccc(NC(=O)Nc2ccc(Cl)c(Cl)c2)c1	CHO-K1 Ca ag 16, M1 antag 43
CCOc1ccc(NC(=O)CN(C)C(=O)c2cc(S(=O)(=O)N3CCCCCC3)ccc2OC)cc1OCC	none
O=C(Nc1cccc(S(=O)(=O)N2CCCC2)c1)c1cccc(S(=O)(=O)N2CCOCC2)c1	M1 antag 29
O=C(O)/C=C/C(=O)Nc1ccc(Oc2ccccc2)cc1	none
COc1ccccc1OCC(=O)N/N=C1\CCCCc2ccccc21	none
O=C(CSc1nnnn1C1CC2CCC1C2)Nc1ccnc2ccccc12 (stereo unspecified)	CHO-K1 Ca antag 37, M1 antag 32
Cc1ccc(N=C2C(=O)Nc3ccc(C)c(Br)c32)cc1	none
CC1(c2ccc(OC(F)F)cc2)NC(=O)N(CC(=O)Nc2ccc(Cl)cc2F)C1=O (stereo unspecified)	CHRM1 agonist 17
COc1ccc(NS(=O)(=O)c2ccc(C(=O)N3CCC(C)CC3)cc2)cc1	CHO-K1 Ca ag 31, CHRM1 agonist 36
O=C(NCCc1ccccc1)C(=O)NCC1OCCN1S(=O)(=O)c1ccc2c(c1)OCCO2 (stereo unspecified)	CHO-K1 Ca ag 19.2
S=C(NC1CCCC1)NC1CCCC1	none
CCN(CC)CCNC(=O)c1ccc(NC(=O)c2ccc(C(=O)c3ccccc3)cc2)cc1	none
O=C(CN1CCCCC1)NCC1(c2ccccc2)CCCC1	M1 antag 40
COc1ccc(CCNC(=O)CSc2nnc3ccc(-c4cccnc4)nn23)cc1	none
COc1ccc(C(CNC(=O)c2cc(S(=O)(=O)NCc3ccco3)ccc2C)N(C)C)cc1 (stereo unspecified)	none
CCOC(=O)c1cc2sccc2n1CC(=O)Nc1ccc(OC)cc1OC	none
CCN(CC)S(=O)(=O)c1cccc(NC2=NCCCCC2)c1	M1 antag 27
CN1CCN(S(=O)(=O)c2cccc(C(=O)N(C)Cc3cccs3)c2)CC1	none
O=C1[C@H]2C(c3ccccc3)=NN(c3ccccc3)[C@H]2C(=O)N1c1ccccc1	none
C=CCSc1nnc(NC(=O)CCNC(=O)c2ccco2)s1	none
Clc1ccc(-c2c[n+](Cc3ccc(Cl)cc3Cl)c3n2CCCCC3)cc1	M1 antag 47.8
C[C@@H]1Cn2cnc(C(=O)NCc3ccc(CNC(=O)OC(C)(C)C)cc3)c2C(=O)N1	none
O=C(CNC1CCN(Cc2ccccc2)CC1)Nc1ccc(S(=O)(=O)N2CCCCC2)cc1	M1 antag 44

Compound activity deposited in PubChem by The Scripps Research Institute Molecular Screening Center.
